# Laboratory results: publication PMC7862700, “An all-to-all approach to the identification of sequence-specific readers for epigenetic DNA modifications on cytosine”
# How the values were obtained:
# Experiment in all cases: DAPPL (digital affinity profiling via proximity ligation, sequencing); 10 mM Tris-HCl pH 7.5, 50 mM NaCl, 1 mM DTT, 4% glycerol, room temperature, 30 min; GST-TFs on glutathione beads, 16-mer random dsDNA library, 0.1% formaldehyde crosslink after washing; high values mean tight binding
# FLI1 = molecular target: T1, FLI1 (Homo sapiens, UniProt Q01543 1-452); conditions: protein: recombinant; tags: N-terminal GST; dsDNA, one strand shown
# T1 sequence: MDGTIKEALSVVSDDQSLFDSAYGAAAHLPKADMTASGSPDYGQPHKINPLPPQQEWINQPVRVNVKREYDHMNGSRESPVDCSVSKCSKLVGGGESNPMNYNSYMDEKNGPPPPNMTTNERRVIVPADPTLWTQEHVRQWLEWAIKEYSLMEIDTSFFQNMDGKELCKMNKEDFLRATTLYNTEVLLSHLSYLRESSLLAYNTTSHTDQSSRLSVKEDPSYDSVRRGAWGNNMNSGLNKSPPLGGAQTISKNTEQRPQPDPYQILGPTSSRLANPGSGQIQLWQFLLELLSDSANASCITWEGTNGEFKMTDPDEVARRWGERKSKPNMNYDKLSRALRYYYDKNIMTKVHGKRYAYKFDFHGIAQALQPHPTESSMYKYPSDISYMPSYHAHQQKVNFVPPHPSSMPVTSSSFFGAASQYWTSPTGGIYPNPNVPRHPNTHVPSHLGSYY
# Procedure, shortened: (§1)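 Beads coated with glutathione captured GST-fused human transcription factors that had been expressed in yeast, and the factors were then given DNA barcodes and pooled with a tag-only sample. The pools were incubated with 200 nmole of a random double-stranded 16-mer DNA library in Tris/NaCl/DTT/glycerol buffer for 30 min at room temperature, washed, crosslinked with 0.1% formaldehyde and proximity-ligated with BsaI/T4 ligase at 37 °C for 1 h. PCR amplification and Illumina NextSeq500 sequencing came last. Binding signal is each hexamer's read frequency for a factor divided by its frequency for the tag-only sample.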
# ELK1 = molecular target: T2, ELK1 (Homo sapiens, UniProt P19419 1-428); conditions: protein: recombinant; tags: N-terminal GST; dsDNA, one strand shown
# T2 sequence: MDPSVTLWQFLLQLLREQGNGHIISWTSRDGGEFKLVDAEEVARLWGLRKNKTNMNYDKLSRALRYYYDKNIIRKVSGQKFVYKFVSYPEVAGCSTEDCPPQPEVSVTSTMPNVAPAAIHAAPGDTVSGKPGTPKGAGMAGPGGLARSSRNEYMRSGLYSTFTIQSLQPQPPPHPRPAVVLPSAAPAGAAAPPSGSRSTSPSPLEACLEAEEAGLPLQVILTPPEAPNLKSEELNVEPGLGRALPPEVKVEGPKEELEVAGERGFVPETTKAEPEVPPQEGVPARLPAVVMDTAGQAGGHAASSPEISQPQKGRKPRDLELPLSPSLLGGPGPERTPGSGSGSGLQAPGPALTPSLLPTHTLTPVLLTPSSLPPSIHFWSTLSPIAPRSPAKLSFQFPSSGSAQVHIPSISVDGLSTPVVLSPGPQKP
# Procedure, shortened: as §1
# GABPA = molecular target: T3, GABPA (Homo sapiens, UniProt Q06546 1-454); conditions: protein: recombinant; tags: N-terminal GST; dsDNA, one strand shown
# T3 sequence: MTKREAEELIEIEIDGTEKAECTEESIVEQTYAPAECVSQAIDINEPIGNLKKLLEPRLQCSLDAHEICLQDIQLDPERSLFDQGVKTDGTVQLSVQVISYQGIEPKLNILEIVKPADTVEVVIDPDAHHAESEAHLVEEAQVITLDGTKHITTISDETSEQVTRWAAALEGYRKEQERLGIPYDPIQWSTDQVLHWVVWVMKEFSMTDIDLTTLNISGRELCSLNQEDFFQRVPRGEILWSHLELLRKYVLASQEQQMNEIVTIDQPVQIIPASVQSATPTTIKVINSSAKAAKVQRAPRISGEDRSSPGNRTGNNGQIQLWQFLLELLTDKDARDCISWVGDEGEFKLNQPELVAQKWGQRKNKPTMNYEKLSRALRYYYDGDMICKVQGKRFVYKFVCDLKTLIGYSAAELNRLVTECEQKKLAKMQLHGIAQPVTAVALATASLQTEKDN
# Procedure, shortened: as §1
# ERG = molecular target: T4, ERG (Homo sapiens, UniProt P11308 1-479); conditions: protein: recombinant; tags: N-terminal GST; dsDNA, one strand shown
# T4 sequence: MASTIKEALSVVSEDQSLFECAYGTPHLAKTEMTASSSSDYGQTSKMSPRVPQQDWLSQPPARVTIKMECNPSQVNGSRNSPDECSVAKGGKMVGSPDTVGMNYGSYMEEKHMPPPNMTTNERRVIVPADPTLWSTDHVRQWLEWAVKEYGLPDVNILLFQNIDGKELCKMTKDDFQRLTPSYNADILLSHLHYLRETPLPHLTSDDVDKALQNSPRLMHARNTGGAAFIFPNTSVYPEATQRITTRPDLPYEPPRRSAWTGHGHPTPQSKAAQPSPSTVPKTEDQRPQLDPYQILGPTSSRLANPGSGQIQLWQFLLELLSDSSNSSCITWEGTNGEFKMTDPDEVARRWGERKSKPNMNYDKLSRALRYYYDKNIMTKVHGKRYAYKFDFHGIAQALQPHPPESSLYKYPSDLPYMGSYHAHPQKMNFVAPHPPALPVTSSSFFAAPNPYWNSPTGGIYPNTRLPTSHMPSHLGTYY
# Procedure, shortened: as §1
# ELF1 = ELF1 (Homo sapiens, UniProt P32519 1-619); conditions: protein: recombinant; tags: N-terminal GST; dsDNA, one strand shown
# Sequence of ELF1 (P32519 whole entry): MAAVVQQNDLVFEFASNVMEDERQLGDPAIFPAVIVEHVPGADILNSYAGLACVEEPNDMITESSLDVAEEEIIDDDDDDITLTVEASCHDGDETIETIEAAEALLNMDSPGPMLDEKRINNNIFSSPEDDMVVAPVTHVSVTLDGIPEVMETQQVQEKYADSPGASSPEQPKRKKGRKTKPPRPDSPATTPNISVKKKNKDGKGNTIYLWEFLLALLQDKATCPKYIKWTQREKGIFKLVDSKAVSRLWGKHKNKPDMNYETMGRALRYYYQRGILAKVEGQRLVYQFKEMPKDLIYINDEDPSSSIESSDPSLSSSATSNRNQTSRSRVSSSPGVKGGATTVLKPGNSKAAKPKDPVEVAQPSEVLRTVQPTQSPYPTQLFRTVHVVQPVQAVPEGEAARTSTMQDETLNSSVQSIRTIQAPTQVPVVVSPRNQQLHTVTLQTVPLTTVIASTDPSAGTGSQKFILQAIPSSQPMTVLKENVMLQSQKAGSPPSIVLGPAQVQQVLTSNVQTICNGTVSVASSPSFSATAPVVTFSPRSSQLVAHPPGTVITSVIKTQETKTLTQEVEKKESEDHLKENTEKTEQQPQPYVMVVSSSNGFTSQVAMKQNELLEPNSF
# Procedure, shortened: as §1
# EHF = molecular target: T5, EHF (Homo sapiens, UniProt Q9NZC4 1-300); conditions: protein: recombinant; tags: N-terminal GST; dsDNA, one strand shown
# T5 sequence: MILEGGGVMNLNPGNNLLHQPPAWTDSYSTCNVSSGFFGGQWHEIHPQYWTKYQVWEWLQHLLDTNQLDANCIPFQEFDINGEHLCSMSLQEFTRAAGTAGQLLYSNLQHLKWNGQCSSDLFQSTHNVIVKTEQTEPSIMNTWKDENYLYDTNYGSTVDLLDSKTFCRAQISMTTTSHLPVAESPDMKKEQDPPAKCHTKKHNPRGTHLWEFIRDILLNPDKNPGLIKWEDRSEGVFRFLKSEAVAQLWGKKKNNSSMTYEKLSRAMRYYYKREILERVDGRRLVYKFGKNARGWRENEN
# Procedure, shortened: as §1
# SPI1 = SPI1 (Homo sapiens, UniProt P17947 1-270); conditions: protein: recombinant; tags: N-terminal GST; dsDNA, one strand shown
# Procedure, shortened: as §1
# SPIB = SPIB (Homo sapiens, UniProt Q01892 1-262); conditions: protein: recombinant; tags: N-terminal GST; dsDNA, one strand shown
# Sequence of SPIB (Q01892 whole entry): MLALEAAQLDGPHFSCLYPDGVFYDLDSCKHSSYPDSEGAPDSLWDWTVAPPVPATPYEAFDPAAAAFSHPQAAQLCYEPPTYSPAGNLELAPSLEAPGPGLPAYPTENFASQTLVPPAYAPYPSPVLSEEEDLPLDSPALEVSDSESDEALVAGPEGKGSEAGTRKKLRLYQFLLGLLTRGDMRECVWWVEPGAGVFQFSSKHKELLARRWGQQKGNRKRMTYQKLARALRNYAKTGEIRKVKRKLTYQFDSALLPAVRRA
# Procedure, shortened: as §1
# ELK3 = molecular target: T6, ELK3 (Homo sapiens, UniProt P41970 1-407); conditions: protein: recombinant; tags: N-terminal GST; dsDNA, one strand shown
# T6 sequence: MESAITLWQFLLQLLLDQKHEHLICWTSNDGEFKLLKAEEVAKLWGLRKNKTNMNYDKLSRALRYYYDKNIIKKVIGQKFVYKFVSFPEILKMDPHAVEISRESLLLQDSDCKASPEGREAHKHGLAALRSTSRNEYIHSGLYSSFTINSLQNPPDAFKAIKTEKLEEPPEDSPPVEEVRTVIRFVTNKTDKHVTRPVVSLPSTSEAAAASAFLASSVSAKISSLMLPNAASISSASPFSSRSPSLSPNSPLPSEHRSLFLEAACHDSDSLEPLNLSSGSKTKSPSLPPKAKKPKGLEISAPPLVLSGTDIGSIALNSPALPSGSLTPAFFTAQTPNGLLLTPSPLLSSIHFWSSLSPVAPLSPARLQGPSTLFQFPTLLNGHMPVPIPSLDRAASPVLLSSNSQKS
# Procedure, shortened: as §1
# FEV = molecular target: T7, FEV (Homo sapiens, UniProt Q99581 1-238); conditions: protein: recombinant; tags: N-terminal GST; dsDNA, one strand shown
# T7 sequence: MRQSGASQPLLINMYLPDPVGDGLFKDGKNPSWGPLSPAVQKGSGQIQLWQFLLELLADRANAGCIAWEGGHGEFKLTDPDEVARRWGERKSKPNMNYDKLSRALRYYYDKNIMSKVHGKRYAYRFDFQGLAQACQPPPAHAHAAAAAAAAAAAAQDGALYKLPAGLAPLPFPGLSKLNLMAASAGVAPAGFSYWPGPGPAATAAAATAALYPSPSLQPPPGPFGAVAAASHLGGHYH
# Procedure, shortened: as §1
# ETV5 = ETV5 (Homo sapiens, UniProt P41161 1-510); conditions: protein: recombinant; tags: N-terminal GST; dsDNA, one strand shown
# Sequence of ETV5 (P41161 whole entry): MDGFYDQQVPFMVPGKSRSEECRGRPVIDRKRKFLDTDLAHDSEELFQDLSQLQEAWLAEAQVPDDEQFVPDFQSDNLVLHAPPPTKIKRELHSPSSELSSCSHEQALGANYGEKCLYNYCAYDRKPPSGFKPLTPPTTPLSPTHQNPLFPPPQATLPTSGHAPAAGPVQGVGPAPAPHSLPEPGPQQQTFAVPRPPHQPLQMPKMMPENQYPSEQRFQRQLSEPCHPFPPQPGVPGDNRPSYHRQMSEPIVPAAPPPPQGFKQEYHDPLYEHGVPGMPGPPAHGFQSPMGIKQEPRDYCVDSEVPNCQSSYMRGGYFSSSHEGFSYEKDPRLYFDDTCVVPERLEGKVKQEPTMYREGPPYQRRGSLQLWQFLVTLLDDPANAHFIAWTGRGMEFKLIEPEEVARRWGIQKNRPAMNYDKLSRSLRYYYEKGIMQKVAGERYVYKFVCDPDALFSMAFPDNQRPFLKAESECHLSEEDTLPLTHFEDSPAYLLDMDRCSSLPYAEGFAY
# Procedure, shortened: as §1
# HSF1 = HSF1 (Homo sapiens, UniProt Q00613 1-529); conditions: protein: recombinant; tags: N-terminal GST; chain copies: 3; dsDNA, one strand shown
# Sequence of HSF1 (Q00613 whole entry): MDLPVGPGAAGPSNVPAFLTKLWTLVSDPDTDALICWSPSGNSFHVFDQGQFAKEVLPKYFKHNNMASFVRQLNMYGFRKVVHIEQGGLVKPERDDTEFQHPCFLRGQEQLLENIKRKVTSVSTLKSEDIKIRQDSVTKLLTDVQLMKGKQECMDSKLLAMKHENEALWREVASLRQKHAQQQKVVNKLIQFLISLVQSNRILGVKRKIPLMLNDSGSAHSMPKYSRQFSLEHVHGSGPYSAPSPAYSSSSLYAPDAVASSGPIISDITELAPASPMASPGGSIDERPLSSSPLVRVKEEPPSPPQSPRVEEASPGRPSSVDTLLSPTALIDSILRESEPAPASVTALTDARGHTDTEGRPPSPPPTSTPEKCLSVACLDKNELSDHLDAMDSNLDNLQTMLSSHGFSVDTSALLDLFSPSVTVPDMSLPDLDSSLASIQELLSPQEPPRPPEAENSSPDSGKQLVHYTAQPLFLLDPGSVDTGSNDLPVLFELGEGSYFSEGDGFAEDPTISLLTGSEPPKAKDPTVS
# Procedure, shortened: as §1
# SPIC = molecular target: T8, SPIC (Homo sapiens, UniProt Q8N5J4 1-248); conditions: protein: recombinant; tags: N-terminal GST; dsDNA, one strand shown
# T8 sequence: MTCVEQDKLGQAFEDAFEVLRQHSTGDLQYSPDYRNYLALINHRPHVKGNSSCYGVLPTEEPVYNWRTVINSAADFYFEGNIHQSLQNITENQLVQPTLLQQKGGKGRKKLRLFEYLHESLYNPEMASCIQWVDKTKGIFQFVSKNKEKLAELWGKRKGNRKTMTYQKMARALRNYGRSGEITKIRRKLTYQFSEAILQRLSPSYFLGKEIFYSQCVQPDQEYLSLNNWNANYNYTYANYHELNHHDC
# Procedure, shortened: as §1
# ELF4 = ELF4 (Homo sapiens, UniProt Q99607 1-663); conditions: protein: recombinant; tags: N-terminal GST; dsDNA, one strand shown
# Sequence of ELF4 (Q99607 whole entry): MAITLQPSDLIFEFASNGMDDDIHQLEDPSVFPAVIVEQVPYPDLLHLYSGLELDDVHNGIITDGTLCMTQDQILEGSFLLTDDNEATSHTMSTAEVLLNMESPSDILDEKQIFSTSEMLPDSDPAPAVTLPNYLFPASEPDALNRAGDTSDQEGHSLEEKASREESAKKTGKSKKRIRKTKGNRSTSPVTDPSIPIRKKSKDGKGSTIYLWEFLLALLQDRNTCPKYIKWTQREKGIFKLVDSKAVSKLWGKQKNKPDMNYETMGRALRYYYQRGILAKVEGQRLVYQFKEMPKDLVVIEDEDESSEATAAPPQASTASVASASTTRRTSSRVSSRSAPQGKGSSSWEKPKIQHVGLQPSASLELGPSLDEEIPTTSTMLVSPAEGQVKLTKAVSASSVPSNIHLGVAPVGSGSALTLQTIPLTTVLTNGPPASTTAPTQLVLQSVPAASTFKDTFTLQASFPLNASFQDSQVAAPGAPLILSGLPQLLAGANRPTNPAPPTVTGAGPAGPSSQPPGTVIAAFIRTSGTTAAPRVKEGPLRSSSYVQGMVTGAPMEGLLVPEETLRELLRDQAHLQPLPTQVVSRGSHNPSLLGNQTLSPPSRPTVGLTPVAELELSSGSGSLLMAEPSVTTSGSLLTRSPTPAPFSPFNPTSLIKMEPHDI
# Procedure, shortened: as §1
# ELK4 = molecular target: T9, ELK4 (Homo sapiens, UniProt P28324-2 1-405); conditions: protein: recombinant; tags: N-terminal GST; dsDNA, one strand shown
# T9 sequence: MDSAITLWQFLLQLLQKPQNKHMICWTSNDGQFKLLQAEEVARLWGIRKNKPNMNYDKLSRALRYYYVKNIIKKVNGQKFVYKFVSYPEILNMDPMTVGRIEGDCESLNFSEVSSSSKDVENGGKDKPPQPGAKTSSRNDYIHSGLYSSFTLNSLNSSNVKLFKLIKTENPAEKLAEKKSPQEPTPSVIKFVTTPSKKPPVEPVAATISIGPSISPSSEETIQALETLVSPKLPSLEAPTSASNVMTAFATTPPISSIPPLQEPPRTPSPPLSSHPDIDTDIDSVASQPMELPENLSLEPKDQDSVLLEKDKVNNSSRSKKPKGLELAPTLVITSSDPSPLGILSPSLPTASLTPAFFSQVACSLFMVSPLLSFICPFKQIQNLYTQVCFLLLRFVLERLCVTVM
# Procedure, shortened: as §1
# ETV2 = molecular target: T10, ETV2 (Homo sapiens, UniProt O00321 1-342); conditions: protein: recombinant; tags: N-terminal GST; dsDNA, one strand shown
# T10 sequence: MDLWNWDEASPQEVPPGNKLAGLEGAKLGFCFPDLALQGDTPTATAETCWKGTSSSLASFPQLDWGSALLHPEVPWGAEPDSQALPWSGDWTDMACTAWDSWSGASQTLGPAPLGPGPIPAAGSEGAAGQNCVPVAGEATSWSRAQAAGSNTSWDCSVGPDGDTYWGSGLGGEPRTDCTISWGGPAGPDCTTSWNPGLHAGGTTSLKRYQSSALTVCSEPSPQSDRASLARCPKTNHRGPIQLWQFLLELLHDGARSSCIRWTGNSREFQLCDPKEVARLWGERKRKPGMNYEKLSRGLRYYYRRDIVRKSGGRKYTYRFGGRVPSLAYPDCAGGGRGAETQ
# Procedure, shortened: as §1
# ELF3 = molecular target: T11, ELF3 (Homo sapiens, UniProt P78545 1-371); conditions: protein: recombinant; tags: N-terminal GST; dsDNA, one strand shown
# T11 sequence: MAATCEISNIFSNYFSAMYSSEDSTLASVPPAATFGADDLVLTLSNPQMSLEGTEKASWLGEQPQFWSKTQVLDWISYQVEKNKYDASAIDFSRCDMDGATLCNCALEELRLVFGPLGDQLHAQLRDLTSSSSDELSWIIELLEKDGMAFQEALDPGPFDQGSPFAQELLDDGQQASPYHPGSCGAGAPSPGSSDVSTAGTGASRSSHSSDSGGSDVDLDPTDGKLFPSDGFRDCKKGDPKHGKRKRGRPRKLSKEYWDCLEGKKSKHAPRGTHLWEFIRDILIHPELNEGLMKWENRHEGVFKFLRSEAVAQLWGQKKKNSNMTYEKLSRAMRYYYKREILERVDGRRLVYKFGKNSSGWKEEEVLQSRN
# Procedure, shortened: as §1
# CRX = CRX (Homo sapiens, UniProt O43186 1-299); conditions: protein: recombinant; tags: N-terminal GST; dsDNA, one strand shown
# Sequence of CRX (O43186 whole entry): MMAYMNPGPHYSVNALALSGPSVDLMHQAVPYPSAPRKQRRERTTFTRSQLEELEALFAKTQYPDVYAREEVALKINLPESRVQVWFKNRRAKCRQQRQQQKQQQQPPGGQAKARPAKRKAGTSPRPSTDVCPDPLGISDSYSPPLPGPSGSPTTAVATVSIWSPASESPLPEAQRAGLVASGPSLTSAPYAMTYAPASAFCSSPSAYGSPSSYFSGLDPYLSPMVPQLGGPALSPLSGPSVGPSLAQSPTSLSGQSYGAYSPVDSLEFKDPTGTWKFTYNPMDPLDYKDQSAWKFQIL
# Procedure, shortened: as §1
# ETV1 = ETV1 (Homo sapiens, UniProt P50549 1-477); conditions: protein: recombinant; tags: N-terminal GST; dsDNA, one strand shown
# Sequence of ETV1 (P50549 whole entry): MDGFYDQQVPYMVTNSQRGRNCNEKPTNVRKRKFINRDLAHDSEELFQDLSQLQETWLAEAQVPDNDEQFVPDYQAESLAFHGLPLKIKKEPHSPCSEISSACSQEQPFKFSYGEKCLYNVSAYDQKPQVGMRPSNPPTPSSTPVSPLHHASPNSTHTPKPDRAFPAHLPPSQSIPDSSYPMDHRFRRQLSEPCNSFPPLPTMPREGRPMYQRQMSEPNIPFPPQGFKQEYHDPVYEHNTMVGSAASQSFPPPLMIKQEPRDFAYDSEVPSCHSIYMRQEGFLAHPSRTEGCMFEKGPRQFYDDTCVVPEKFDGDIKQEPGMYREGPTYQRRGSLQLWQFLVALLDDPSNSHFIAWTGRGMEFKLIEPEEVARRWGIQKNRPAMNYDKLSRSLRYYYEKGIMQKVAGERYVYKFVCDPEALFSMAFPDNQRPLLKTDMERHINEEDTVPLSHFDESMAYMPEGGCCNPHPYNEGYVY
# Procedure, shortened: as §1
sequence,measurement,setting,value
CAATTT,binding signal,FLI1,"1.26 fold enrichment (6-mer frequency, TF over GST control)"
same,binding signal,ELK1,"1.35 fold enrichment (6-mer frequency, TF over GST control)"
same,binding signal,GABPA,"1.37 fold enrichment (6-mer frequency, TF over GST control)"
same,binding signal,ERG,"1.43 fold enrichment (6-mer frequency, TF over GST control)"
same,binding signal,ELF1,"1.29 fold enrichment (6-mer frequency, TF over GST control)"
same,binding signal,EHF,"1.28 fold enrichment (6-mer frequency, TF over GST control)"
same,binding signal,SPI1,"1.32 fold enrichment (6-mer frequency, TF over GST control)"
same,binding signal,SPIB,"1.43 fold enrichment (6-mer frequency, TF over GST control)"
same,binding signal,ELK3,"1.12 fold enrichment (6-mer frequency, TF over GST control)"
same,binding signal,FEV,"1.5 fold enrichment (6-mer frequency, TF over GST control)"
same,binding signal,ETV5,"1.29 fold enrichment (6-mer frequency, TF over GST control)"
same,binding signal,HSF1,"1.15 fold enrichment (6-mer frequency, TF over GST control)"
same,binding signal,SPIC,"1.26 fold enrichment (6-mer frequency, TF over GST control)"
same,binding signal,ELF4,"1.35 fold enrichment (6-mer frequency, TF over GST control)"
same,binding signal,ELK4,"1.31 fold enrichment (6-mer frequency, TF over GST control)"
same,binding signal,ETV2,"1.44 fold enrichment (6-mer frequency, TF over GST control)"
same,binding signal,ELF3,"1.53 fold enrichment (6-mer frequency, TF over GST control)"
same,binding signal,CRX,"1.07 fold enrichment (6-mer frequency, TF over GST control)"
same,binding signal,ETV1,"1.35 fold enrichment (6-mer frequency, TF over GST control)"
